Assay results from publication PMC7862700, “An all-to-all approach to the identification of sequence-specific readers for epigenetic DNA modifications on cytosine”.

Assays:
Assay in all cases: DAPPL (digital affinity profiling via proximity ligation, sequencing); 10 mM Tris-HCl pH 7.5, 50 mM NaCl, 1 mM DTT, 4% glycerol, room temperature, 30 min; GST-TFs on glutathione beads, 16-mer random dsDNA library, 0.1% formaldehyde crosslink after washing; high values mean tight binding
[1] = biological target: T1, FEV (Homo sapiens, UniProt Q99581 1-238); conditions: protein: recombinant; tags: N-terminal GST; dsDNA, one strand shown
T1 sequence: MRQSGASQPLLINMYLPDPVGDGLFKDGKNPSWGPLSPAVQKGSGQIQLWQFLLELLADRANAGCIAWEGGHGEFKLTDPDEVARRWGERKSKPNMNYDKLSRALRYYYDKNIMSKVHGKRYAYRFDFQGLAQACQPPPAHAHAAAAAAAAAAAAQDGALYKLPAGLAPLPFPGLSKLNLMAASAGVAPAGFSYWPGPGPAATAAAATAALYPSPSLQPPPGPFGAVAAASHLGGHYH
Summary of the method: (§1)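 Pools of DNA-barcoded human transcription factors, expressed in yeast as GST fusions on glutathione beads and combined with a tag-only sample, were incubated with 200 nmole of a 16-mer random double-stranded DNA library. Incubation took 30 min at room temperature in Tris/NaCl/DTT/glycerol buffer and was followed by washing, 0.1% formaldehyde crosslinking, proximity ligation (BsaI/T4 ligase, 1 h, 37 °C), PCR amplification and sequencing on an Illumina NextSeq500. Binding signal is the ratio of a hexamer's read frequency for a factor to its frequency for the tag-only sample.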

[2] = biological target: ETV5 (Homo sapiens, UniProt P41161 1-510); conditions: protein: recombinant; tags: N-terminal GST; dsDNA, one strand shown
Chain of ETV5 (P41161 whole entry): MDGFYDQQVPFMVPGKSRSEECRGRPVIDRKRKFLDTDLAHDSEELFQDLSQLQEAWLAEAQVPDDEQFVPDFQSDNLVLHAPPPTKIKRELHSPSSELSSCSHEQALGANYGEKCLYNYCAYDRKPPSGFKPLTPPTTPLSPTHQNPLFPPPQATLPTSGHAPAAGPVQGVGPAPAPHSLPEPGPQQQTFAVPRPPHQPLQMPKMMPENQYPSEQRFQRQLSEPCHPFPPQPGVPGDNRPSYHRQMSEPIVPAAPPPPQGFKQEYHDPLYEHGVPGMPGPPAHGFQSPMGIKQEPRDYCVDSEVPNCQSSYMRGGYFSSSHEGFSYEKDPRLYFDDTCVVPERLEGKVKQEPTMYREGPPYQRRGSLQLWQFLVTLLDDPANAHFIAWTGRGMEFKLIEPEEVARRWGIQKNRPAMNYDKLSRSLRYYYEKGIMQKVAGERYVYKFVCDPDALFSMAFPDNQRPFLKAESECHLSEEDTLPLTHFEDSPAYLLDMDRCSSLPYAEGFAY
Summary of the method: as §1

[3] = biological target: HSF1 (Homo sapiens, UniProt Q00613 1-529); conditions: protein: recombinant; tags: N-terminal GST; chain copies: 3; dsDNA, one strand shown
Chain of HSF1 (Q00613 whole entry): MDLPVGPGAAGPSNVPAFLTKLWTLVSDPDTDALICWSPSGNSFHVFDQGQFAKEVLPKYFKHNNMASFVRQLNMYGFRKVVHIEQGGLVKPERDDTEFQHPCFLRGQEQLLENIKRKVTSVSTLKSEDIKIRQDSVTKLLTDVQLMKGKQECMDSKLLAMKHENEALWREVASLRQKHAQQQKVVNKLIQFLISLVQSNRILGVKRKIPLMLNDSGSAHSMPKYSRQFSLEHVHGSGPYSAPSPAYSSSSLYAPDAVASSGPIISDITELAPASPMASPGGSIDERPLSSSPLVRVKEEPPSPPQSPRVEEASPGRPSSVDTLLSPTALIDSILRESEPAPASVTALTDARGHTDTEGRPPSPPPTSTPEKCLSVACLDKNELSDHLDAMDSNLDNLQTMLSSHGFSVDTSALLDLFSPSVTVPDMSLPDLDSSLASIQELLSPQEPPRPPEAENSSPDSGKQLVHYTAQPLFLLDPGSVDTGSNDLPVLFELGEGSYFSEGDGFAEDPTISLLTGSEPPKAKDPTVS
Summary of the method: as §1

[4] = biological target: T2, SPIC (Homo sapiens, UniProt Q8N5J4 1-248); conditions: protein: recombinant; tags: N-terminal GST; dsDNA, one strand shown
T2 sequence: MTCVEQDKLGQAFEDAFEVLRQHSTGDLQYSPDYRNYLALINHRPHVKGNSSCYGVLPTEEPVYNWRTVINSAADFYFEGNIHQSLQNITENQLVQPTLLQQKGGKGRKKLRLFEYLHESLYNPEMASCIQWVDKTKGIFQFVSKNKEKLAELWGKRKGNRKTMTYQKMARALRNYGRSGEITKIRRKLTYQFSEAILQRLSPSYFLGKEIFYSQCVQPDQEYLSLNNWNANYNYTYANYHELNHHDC
Summary of the method: as §1

[5] = biological target: ELF4 (Homo sapiens, UniProt Q99607 1-663); conditions: protein: recombinant; tags: N-terminal GST; dsDNA, one strand shown
Chain of ELF4 (Q99607 whole entry): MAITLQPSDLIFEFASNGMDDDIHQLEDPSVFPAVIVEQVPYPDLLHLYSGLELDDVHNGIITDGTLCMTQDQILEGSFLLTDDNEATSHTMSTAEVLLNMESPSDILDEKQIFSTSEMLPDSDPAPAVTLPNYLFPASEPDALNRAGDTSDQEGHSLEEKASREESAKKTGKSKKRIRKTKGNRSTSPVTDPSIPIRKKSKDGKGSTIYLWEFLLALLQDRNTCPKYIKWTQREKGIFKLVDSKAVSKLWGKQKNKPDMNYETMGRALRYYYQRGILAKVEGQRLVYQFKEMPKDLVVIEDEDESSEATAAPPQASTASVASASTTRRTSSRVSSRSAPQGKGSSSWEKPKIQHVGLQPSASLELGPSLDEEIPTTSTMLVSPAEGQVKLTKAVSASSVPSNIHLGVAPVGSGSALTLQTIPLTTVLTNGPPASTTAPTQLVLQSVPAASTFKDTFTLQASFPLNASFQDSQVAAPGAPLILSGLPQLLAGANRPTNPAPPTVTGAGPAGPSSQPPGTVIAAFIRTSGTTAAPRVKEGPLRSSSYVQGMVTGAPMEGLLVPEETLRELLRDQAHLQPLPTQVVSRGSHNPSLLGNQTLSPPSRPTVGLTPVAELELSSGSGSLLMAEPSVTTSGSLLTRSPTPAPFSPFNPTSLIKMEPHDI
Summary of the method: as §1

[6] = biological target: T3, ELK4 (Homo sapiens, UniProt P28324-2 1-405); conditions: protein: recombinant; tags: N-terminal GST; dsDNA, one strand shown
T3 sequence: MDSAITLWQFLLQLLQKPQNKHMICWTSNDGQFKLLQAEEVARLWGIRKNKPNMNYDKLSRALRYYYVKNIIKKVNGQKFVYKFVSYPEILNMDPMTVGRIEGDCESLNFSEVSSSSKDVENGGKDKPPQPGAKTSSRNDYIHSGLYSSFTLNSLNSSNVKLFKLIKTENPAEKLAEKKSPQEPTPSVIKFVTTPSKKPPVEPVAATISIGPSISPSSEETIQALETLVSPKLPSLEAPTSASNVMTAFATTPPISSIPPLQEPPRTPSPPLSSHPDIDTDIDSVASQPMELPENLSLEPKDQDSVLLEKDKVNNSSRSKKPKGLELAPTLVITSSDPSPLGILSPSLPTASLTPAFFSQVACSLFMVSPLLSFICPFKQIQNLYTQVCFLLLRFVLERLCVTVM
Summary of the method: as §1

[7] = biological target: T4, ETV2 (Homo sapiens, UniProt O00321 1-342); conditions: protein: recombinant; tags: N-terminal GST; dsDNA, one strand shown
T4 sequence: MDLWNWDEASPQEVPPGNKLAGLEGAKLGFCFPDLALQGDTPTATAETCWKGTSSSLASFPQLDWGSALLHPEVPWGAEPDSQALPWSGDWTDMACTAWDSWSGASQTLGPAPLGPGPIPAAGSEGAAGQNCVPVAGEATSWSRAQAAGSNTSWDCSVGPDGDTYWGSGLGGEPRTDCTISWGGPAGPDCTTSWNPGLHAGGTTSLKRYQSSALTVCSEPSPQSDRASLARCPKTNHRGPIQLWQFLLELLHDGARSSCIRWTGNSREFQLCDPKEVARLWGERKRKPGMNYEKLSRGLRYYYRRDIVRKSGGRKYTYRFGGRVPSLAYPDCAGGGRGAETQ
Summary of the method: as §1

[8] = biological target: T5, ELF3 (Homo sapiens, UniProt P78545 1-371); conditions: protein: recombinant; tags: N-terminal GST; dsDNA, one strand shown
T5 sequence: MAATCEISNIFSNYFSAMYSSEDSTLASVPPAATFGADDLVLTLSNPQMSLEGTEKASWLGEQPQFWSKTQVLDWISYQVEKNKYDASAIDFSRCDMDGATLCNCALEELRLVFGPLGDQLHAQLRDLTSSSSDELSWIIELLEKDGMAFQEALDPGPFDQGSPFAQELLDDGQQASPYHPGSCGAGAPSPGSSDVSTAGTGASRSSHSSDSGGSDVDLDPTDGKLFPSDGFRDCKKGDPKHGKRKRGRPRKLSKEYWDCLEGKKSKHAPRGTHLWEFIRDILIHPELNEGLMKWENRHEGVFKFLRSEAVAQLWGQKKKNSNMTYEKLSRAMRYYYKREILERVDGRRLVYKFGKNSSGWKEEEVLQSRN
Summary of the method: as §1

[9] = biological target: CRX (Homo sapiens, UniProt O43186 1-299); conditions: protein: recombinant; tags: N-terminal GST; dsDNA, one strand shown
Chain of CRX (O43186 whole entry): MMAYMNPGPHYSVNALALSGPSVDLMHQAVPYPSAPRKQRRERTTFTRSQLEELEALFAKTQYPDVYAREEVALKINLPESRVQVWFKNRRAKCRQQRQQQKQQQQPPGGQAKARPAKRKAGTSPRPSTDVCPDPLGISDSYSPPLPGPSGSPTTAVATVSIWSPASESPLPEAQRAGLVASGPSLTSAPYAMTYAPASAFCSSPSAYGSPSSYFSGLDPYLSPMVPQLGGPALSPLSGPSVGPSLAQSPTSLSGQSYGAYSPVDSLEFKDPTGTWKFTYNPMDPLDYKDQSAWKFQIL
Summary of the method: as §1

[10] = biological target: ETV1 (Homo sapiens, UniProt P50549 1-477); conditions: protein: recombinant; tags: N-terminal GST; dsDNA, one strand shown
Chain of ETV1 (P50549 whole entry): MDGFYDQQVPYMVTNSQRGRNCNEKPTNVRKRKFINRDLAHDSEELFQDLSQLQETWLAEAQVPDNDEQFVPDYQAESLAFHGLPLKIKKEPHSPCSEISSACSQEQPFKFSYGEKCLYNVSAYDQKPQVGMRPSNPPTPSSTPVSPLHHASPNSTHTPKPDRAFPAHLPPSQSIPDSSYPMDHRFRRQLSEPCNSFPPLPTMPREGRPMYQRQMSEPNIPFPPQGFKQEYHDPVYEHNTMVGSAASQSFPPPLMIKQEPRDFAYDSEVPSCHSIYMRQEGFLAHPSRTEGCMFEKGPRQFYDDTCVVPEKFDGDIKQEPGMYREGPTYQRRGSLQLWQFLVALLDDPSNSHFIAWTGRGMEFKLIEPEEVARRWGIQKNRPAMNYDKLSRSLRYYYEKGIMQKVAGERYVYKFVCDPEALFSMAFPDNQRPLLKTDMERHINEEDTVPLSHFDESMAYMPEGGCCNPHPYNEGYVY
Summary of the method: as §1

[11] = biological target: T6, ERF (Homo sapiens, UniProt P50548 1-548); conditions: protein: recombinant; tags: N-terminal GST; dsDNA, one strand shown
T6 sequence: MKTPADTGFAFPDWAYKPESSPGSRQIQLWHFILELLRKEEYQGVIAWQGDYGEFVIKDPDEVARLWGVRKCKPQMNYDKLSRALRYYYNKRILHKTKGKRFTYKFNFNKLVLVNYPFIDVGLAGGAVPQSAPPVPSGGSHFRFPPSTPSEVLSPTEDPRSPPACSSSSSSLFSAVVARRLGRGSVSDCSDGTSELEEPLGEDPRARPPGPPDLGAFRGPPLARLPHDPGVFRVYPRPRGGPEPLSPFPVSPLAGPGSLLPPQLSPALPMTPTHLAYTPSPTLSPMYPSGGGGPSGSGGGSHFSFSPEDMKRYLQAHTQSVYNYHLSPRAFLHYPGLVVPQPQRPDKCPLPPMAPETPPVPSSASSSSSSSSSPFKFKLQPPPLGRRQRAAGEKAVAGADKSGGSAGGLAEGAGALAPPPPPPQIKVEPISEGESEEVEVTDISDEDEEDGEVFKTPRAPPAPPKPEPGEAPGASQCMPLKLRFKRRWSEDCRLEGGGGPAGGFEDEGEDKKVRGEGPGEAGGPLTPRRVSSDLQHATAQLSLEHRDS
Summary of the method: as §1

[12] = biological target: T7, ETV3L (Homo sapiens, UniProt Q6ZN32 1-361); conditions: protein: recombinant; tags: N-terminal GST; dsDNA, one strand shown
T7 sequence: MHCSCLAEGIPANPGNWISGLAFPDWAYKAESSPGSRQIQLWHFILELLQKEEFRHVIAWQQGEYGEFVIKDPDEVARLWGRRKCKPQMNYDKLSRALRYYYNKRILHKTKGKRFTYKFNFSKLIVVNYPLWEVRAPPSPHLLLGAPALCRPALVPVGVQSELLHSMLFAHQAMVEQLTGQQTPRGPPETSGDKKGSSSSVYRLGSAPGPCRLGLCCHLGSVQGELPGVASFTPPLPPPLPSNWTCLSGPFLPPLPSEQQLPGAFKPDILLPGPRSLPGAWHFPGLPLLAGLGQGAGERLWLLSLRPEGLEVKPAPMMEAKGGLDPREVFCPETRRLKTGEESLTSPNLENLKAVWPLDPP
Summary of the method: as §1

[13] = biological target: T8, ETS2 (Homo sapiens, UniProt P15036 1-469); conditions: protein: recombinant; tags: N-terminal GST; dsDNA, one strand shown
T8 sequence: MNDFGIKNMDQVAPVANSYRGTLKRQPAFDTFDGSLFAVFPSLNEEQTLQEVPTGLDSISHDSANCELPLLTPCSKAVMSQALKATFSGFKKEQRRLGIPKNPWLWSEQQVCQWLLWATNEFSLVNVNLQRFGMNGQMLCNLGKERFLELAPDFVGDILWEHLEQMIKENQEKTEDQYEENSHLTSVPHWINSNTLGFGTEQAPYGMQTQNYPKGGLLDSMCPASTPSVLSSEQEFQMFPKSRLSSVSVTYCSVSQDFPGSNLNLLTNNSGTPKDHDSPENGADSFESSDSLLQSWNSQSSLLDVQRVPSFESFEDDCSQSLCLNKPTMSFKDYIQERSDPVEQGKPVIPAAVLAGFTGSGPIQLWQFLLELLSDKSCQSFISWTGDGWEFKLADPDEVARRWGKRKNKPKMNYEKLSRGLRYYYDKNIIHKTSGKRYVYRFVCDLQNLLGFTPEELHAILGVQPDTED
Summary of the method: as §1

[14] = biological target: T9, ETV7 (Homo sapiens, UniProt Q9Y603 1-341); conditions: protein: recombinant; tags: N-terminal GST; dsDNA, one strand shown
T9 sequence: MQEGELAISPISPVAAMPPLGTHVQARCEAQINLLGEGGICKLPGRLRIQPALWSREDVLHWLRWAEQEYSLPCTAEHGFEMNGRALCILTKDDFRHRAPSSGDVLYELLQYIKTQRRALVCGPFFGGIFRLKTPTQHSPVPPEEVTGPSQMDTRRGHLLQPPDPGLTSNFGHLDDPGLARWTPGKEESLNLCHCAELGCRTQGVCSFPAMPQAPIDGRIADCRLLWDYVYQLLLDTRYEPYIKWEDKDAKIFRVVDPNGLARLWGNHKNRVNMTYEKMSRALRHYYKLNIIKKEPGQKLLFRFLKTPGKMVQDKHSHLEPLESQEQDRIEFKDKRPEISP
Summary of the method: as §1

[15] = biological target: T10, ELF5 (Homo sapiens, UniProt Q9UKW6-2 1-255); conditions: protein: recombinant; tags: N-terminal GST; dsDNA, one strand shown
T10 sequence: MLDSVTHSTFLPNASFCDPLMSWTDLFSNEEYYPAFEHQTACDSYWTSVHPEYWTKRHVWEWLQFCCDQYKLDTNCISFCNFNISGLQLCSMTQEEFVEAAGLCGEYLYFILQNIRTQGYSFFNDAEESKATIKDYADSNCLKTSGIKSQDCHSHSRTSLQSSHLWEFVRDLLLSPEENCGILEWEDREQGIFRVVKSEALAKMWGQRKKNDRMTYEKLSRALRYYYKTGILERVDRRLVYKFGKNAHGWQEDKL
Summary of the method: as §1

[16] = biological target: T11, ETV3 (Homo sapiens, UniProt P41162-2 1-143); conditions: protein: recombinant; tags: N-terminal GST; dsDNA, one strand shown
T11 sequence: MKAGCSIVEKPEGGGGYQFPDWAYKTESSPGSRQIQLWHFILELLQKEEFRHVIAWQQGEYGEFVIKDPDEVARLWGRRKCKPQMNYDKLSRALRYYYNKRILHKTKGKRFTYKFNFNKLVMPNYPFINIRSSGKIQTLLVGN
Summary of the method: as §1

[17] = biological target: ETV6 (Homo sapiens, UniProt P41212 1-452); conditions: protein: recombinant; tags: N-terminal GST; dsDNA, one strand shown
Chain of ETV6 (P41212 whole entry): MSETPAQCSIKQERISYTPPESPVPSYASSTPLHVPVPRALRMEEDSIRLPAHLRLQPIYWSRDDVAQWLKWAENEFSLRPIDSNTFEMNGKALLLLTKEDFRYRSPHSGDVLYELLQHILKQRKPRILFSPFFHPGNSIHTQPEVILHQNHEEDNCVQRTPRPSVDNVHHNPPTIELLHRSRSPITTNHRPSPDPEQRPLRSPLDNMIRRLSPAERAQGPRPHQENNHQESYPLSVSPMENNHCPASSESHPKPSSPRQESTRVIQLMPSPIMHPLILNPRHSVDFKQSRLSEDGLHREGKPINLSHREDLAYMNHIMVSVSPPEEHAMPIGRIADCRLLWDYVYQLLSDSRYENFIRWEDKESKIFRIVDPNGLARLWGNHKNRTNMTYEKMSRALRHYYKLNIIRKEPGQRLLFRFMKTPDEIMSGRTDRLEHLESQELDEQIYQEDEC
Summary of the method: as §1

## GAATCT
[1]
  binding signal: 1.03 fold enrichment (6-mer frequency, TF over GST control)
[2]
  binding signal: 1.13 fold enrichment (6-mer frequency, TF over GST control)
[3]
  binding signal: 1.76 fold enrichment (6-mer frequency, TF over GST control)
[4]
  binding signal: 1.05 fold enrichment (6-mer frequency, TF over GST control)
[5]
  binding signal: 1.07 fold enrichment (6-mer frequency, TF over GST control)
[6]
  binding signal: 1.08 fold enrichment (6-mer frequency, TF over GST control)
[7]
  binding signal: 1.2 fold enrichment (6-mer frequency, TF over GST control)
[8]
  binding signal: 1.03 fold enrichment (6-mer frequency, TF over GST control)
[9]
  binding signal: 1.21 fold enrichment (6-mer frequency, TF over GST control)
[10]
  binding signal: 1.08 fold enrichment (6-mer frequency, TF over GST control)
[11]
  binding signal: 1.17 fold enrichment (6-mer frequency, TF over GST control)
[12]
  binding signal: 1.05 fold enrichment (6-mer frequency, TF over GST control)
[13]
  binding signal: 1.08 fold enrichment (6-mer frequency, TF over GST control)
[14]
  binding signal: 1.03 fold enrichment (6-mer frequency, TF over GST control)
[15]
  binding signal: 1.07 fold enrichment (6-mer frequency, TF over GST control)
[16]
  binding signal: 1.13 fold enrichment (6-mer frequency, TF over GST control)
[17]
  binding signal: 1.06 fold enrichment (6-mer frequency, TF over GST control)

## GACTTT
[1]
  binding signal: 1.14 fold enrichment (6-mer frequency, TF over GST control)
[2]
  binding signal: 1.22 fold enrichment (6-mer frequency, TF over GST control)
[3]
  binding signal: 1.4 fold enrichment (6-mer frequency, TF over GST control)
[4]
  binding signal: 1.21 fold enrichment (6-mer frequency, TF over GST control)
[5]
  binding signal: 1.22 fold enrichment (6-mer frequency, TF over GST control)
[6]
  binding signal: 1.17 fold enrichment (6-mer frequency, TF over GST control)
[7]
  binding signal: 1.1 fold enrichment (6-mer frequency, TF over GST control)
[8]
  binding signal: 1.1 fold enrichment (6-mer frequency, TF over GST control)
[9]
  binding signal: 1.37 fold enrichment (6-mer frequency, TF over GST control)
[10]
  binding signal: 1.24 fold enrichment (6-mer frequency, TF over GST control)
[11]
  binding signal: 1.09 fold enrichment (6-mer frequency, TF over GST control)
[12]
  binding signal: 1.13 fold enrichment (6-mer frequency, TF over GST control)
[13]
  binding signal: 1.17 fold enrichment (6-mer frequency, TF over GST control)
[14]
  binding signal: 1.2 fold enrichment (6-mer frequency, TF over GST control)
[15]
  binding signal: 1.13 fold enrichment (6-mer frequency, TF over GST control)
[16]
  binding signal: 1.14 fold enrichment (6-mer frequency, TF over GST control)
[17]
  binding signal: 1.14 fold enrichment (6-mer frequency, TF over GST control)
